According to PubChem BioAssay AID1508600 (Functional Genomics Laboratory (NCATS/FGL), 2020):
In all, about 53,000 sequences went through this assay and about 3,700 (7%) were called active. This is one part of a sample in which actives are shown more often than they occur. Values without a mark were called inactive.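 The calls were made as follows: active = gene knockdowns whose robust z-score for IL-1 alpha signal is at least 2 or at most -2, so actives lie on both sides; inactive = the rest.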

Assay: Components of the Cytosolic LPS Sensing Pathway: Gene Identification via Genome-wide siRNA Screen;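 also: robust z of the log signal after scaling to non-targeting control siRNA wells of the plate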
Settings: RAW264.7 macrophages, IL-1a HTRF, actives lie on both sides, screened at 100 nM (by protocol), cells primed 5 h with Pam3CSK4 first
Summary of the method: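 Mouse macrophage line RAW264.7 is transfected with siRNA (100 nM final), grown 48h, primed with TLR ligand Pam3CSK4 5 h and given intracellular LipidA 24 h. IL-1a in supernatant is read by HTRF and viability by luminescence.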

Row | Sequence | z-score
1 | GGAACUGAUCUGGAAGAAUTT against Sord | -0.392
2 | GGUGGAUUCUAUUAAAUGCTT against Gm14461 | 0.462
3 | GCCGUCUUUACAUUCCUGATT against Olfr605 | 0.8
4 | GGCGAAUGUUUACGAGAACTT against Sh2d1b2 | 0.327
5 | GCCUCAUUUGCUUCACUGUTT against Cd163l1 | 0.148
6 | GGGAAGAAGAGAUUCUGAUTT against Cep250 | -1.53
7 | GGCUUUGACAAUCUUUAAGTT against Ergic1 | -0.687
8 | GCAGCUAUUGAGCAUGGUGTT against Atp6v1g3 | -2.16 (active)
9 | GGAAAUGAAUGGAAAUAGUTT against Ino80c | -0.192
10 | GCACCUGGAGUACAUAAAATT against Sh2d1a | -0.854
11 | GGUUCAAAUGUUCUCCAUATT against 9530080O11Rik | 2.55 (active)
12 | GGAGAAGAAGAUUUUUGGCTT against Gpr108 | -0.684
13 | GGAAAGUGUGUGUUAUAUUTT against Zfp358 | 1.98
14 | CGUAAUACAAUCCAGUUCATT against Aqr | -2.18 (active)
15 | CCAAGUCGGACUUACGGUUTT against Cnpy3 | -1.65
16 | GGCUUUUGUCAAACAGCAUTT against Ins1 | -2.9 (active)
17 | GGAUAACUCACAAGAGUCUTT against Zdhhc16 | -0.296
18 | GGGAGUUGGUGGAAUGCUUTT against Ech1 | -0.221
19 | GGACUUUAGUGACAGCUAUTT against Fam243 | -0.233
20 | CCCACAGUGCAAAAAUGACTT against Olfr663 | -2.26 (active)
21 | GCUGGUUGUAGUAAAACAGTT against Resf1 | -1.29
22 | GGAGAAUUUGGAAAGUGAGTT against Rnf150 | 0.0696
23 | GGAUGAGUACACUGAAAGCTT against Nvl | 0.544
24 | GGACAGUUUAAGGACAACATT against Morn2 | 0.18
25 | GCAUGGGCAUAACCGAAAGTT against Rex2 | -0.332
26 | GGAGGAGGCAGAAACAACATT against Tex46 | 1.87
27 | GCGCAAACAACACAUCGUCTT against Ccpg1 | 0.503

Row | Sequence | z-score
28 | GGAAGAAGCAGGUGAUUAATT against Grb14 | -1.24
29 | CGAGGAUGCUUUUUAAAAATT against Inip | -0.0653
30 | CGUGUUGUACUACGUAUAUTT against Abtb1 | -0.172
31 | CCAUUUAAUCCAUAUUUCCTT against Gnao1 | -2.05 (active)
32 | GGAACCUACCUCACCUUUGTT against Fscn3 | -0.749
33 | GGAUCUCACAGUGAAGAAGTT against Krba1 | 0.392
34 | GCAUUGUGCUGAUGUGCGGTT against Ap1ar | 3.01 (active)
35 | GGAUAUUCCCAAUUACAAGTT against Plxna3 | -0.469
36 | GGCUCUGGCUAAGUACUUGTT against Cenpb | -0.943
37 | GGUUAUAUGCAGAGGAACUTT against Arid1a | -0.436
38 | GUCCCAGUACUUCUUGUUUTT against Vmn1r27 | 0.675
39 | GGAUGAAAGUCCUGGACAGTT against Gli3 | 5.97 (active)
40 | GGCUAUUUAUAAGUCCAGUTT against Uso1 | -0.307
41 | GGGUAACAUGAAGAUCAAUTT against Rnf19a | 0.488
42 | GGAUGCAAUCGACAUGGAGTT against Atp5pb | 2.71 (active)
43 | GCUUCUGUUAUGAGGCUCATT against Hif1a | -2.52 (active)
44 | GGCAGAAGCCGUUAGAGAUTT against Cep295nl | 0.35
45 | GCCUUUGCAUGGCAGUCUATT against Zfp825 | -0.716
46 | GGAACUGCCAUUGUAUGGGTT against Myo1g | -0.568
47 | GCUCAGUACCGCACAACCATT against Dus3l | -0.827
48 | GCCACUUAAUGUCACUUUATT against Bag2 | 0.652
49 | GGACAACUAUGAAUUAGUGTT against Pfkp | -0.801
50 | GACAGCAACGUGAAAUUAGTT against Xlr | -0.828
51 | GGUUCUUGGUUUACAUAAGTT against Slc39a12 | -1.23
52 | CGGUAUUUCAUCCUGGAUATT against Plekha1 | 0.403
53 | GCGAUUAAGUCUGAAUUGUTT against Cd93 | 0.425
54 | GGACUUCAACAACUGCUCUTT against Polr1a | 2.28 (active)
